The text below walks through data of PubChem BioAssay.

Structures are written as SMILES. Records with an inconclusive call do not appear. Activity calls are given as the source filed them.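 The calls were made as follows, unless noted: active = GFP signal, as percent of the solvent control, above the screen mean plus 3 SD, about 149; inconclusive = no reading because the compound's own fluorescence upset strain identification; inactive = the rest.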

Experiment [1] is described as follows: rapamycin-like changes in RPL19A-GFP expression – cell-based, S. cerevisiae, multiplex flow cytometry, primary screen (AID 1862; in the data active = percent of DMSO control GFP below about 86%;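 also: lower values mimic rapamycin by blocking the RPL19A rise seen in DMSO cells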). The settings on record: S. cerevisiae RPL19A-GFP strain, flow cytometry fluorescence, 3 h; at 10 µM; stronger effect = lower value.
Experiment [2] can be described thus: TOR pathway GLN3 branch reporter MEP2-GFP changes – S. cerevisiae, multiplex flow cytometry, primary screen (AID 1867;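 active = GFP response, as percent of the DMSO control, above the screen-wide mean plus 3 SD, about 139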;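 also: median GFP channel fluorescence of barcode-gated MEP2-GFP cells measured by flow cytometry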). As to conditions: S. cerevisiae MEP2-GFP strain, 3 h, at 10 µM, stronger effect = higher value, 100% means same as DMSO wells. A general note: Flow cytometry measures light scatter and fluorescence of single cells or particles in a stream.
Experiment [3] in a line: TOR pathway RTG branch CIT2 reporter changes – S. cerevisiae, GFP fusion, multiplex flow cytometry, primary screen (AID 1870;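 active = percent response above a set limit, the screen-wide mean plus 3 SD, cut at about 130% in these data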;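 also: barcoded CIT2-GFP strain pooled with four other GFP strains with rapamycin as positive control; median GFP fluorescence per well over plate mean of DMSO wells so 100% = DMSO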). As to conditions: S. cerevisiae CIT2-GFP expression, 3 h, at 10 µM, stronger effect = higher value.
Experiment [4] is described as follows: TOR pathway LAP4-GFP level changes – S. cerevisiae, multiplex flow cytometry, primary screen (AID 1873). The settings on record: S. cerevisiae LAP4-GFP expression, 3 h, at 10 µM, stronger effect = higher value.
The nature of experiment [5]: yeast AGP1-GFP level changes, GLN3 branch – cell-based, multiplex flow cytometry, S. cerevisiae, primary screen (AID 1887;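 active = GFP signal above the screen-wide mean plus 3 SD, that is over about 124.5% of the solvent control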;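 also: AGP1-GFP fusion strain of S. cerevisiae within a five-strain barcoded multiplex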). As to conditions: 3 h, at 10 µM, stronger effect = higher value.
A short description of experiment [6]: reduced mouse 2C T cell binding to pMHC/ICAM-1 vesicles – MLPCN validation set, flow cytometry, LFA-1/ICAM-1 modulator project, pilot screen (AID 2523;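 active = response below a set limit, under 55% cells CD8-positive and vesicle-bound, and CD8 cells' 90th-percentile brightness under 279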;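 as to vesicle binding response: mean PE anti-B7-1 fluorescence of CD8+ cells relative to row control; 100% = QL9-loaded vesicles with DMSO vehicle in the same plate row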). As to conditions: 2C mouse CD8+ T cells, at 7 µM, stronger effect = lower value; double positive events: measured here: CD8+/vesicle+ event percentage.
Experiment [7] concerns the target Integrin beta-1 (Homo sapiens) + Integrin alpha-4 (Homo sapiens) (UniProt P13612+P05556). The experiment is described as follows: alpha4beta1 integrin LIBS antibody binding reduction – U937 cells, HUTS-21 mAb, flow cytometry, validation set, VLA-4 allosteric modulator project, pilot screen (AID 2674;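 active = inhibition above 50%, about 3 SD of the validation set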;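 also: antibody binding induced by the VLA-4 ligand LDV present at three times its Kd; 0% = LDV ligand with antibody and no compound and 100% = antibody without LDV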). As to conditions: HUTS-21 LIBS mAb binding, at 6.7 µM, stronger effect = higher value, binding induced by LDV ligand.

Experiment [8] can be described thus: calorie-restriction mimetic ROS inhibitors, yeast – validation compound set, pilot screen (AID 2706;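 active = superoxide response below 65% of plate, a cut near 3 SD across the whole screen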;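 also: yeast exposed to compound for one week at 30 degrees C before staining; 100% = mean of all compound wells on the same plate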). As to conditions: S. cerevisiae aging, superoxide DHE fluorescence; at 10 µM; stronger effect = lower value.
Experiment [9] concerns the target Beta-adrenergic receptor kinase 1 (Homo sapiens) (UniProt P25098). Nature of the experiment: GRK2 binders displacing RNA aptamer, biochemical, validation, human GRK2, bead flow cytometry (AID 488806;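 active = aptamer binding inhibition above 30%, about 3 SD of noise from non-fluorescent compounds; inactive = inhibition at or below 30%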). The settings on record: bead-bound GRK2, FAM-aptamer displacement, at 10 µM, stronger effect = higher value.
For experiment [10], the target named is Beta-2 adrenergic receptor (Homo sapiens) (UniProt P07550). Nature of the experiment: agonist-induced loss of surface beta2AR – cell-based, FAP fluorogen, flow cytometry, validation set, pilot screen (AID 504459;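 active = percent response above 42, roughly 3 SD of non-fluorescent test compounds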;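 also: agonist-driven loss of surface beta2AR via internalization measured by FAP dye flow cytometry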). The settings on record: Am2.2-beta2AR cells, at 10 µM, stronger effect = higher value.
Experiment [11] has as its target AP-2 complex subunit beta (Homo sapiens) (UniProt P63010). The experiment is described as follows: beta-arrestin/AP2 interaction blockers – biochemical, validation set, GST-AP2 beads, flow cytometry, pilot screen (AID 504541;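 active = inhibition above 54%, about 3 SD of non-fluorescent compounds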;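 also: AP2 carries R879A mutation and is captured from E. coli lysate; bead-bound FITC arrestin peptide fluorescence measuring arrestin peptide binding to AP2; 0% = DMSO wells and 100% = excess unlabeled arrestin peptide control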). The settings on record: FITC arrestin peptide, at 10 µM, stronger effect = higher value, AP2 beta2 appendage fragment, R879A mutant.
Experiment [12] can be described thus: cytosolic pH regulators acting via V-ATPase – S. cerevisiae, pHLuorin, HTS validation (AID 504600; in the data active = response above about 15%;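 also: plate controls were DMSO for no effect and reference compound for full effect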). As to conditions: V-ATPase proton transport, at 10 µM, stronger effect = higher value.
Experiment [13] deals with anti-desmoglein-3 scFv antibody binding to human DSG3. Nature of the experiment: blockers of pathogenic pemphigus antibody–desmoglein-3 binding – biochemical, validation compound set, bead-based, flow cytometry, pilot screen (AID 588368;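 active = binding below the plate cutoff, the plate median minus 3 SD, with a reading above zero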;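 also: signal is the median channel fluorescence of bead-bound GFP antibody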). As to conditions: Protein G beads, DSG3-Fc, scFv-GFP binding, at 10 µM, stronger effect = lower value.
A short description of experiment [14]: Nile Red efflux blockade in pump-expressing yeast – validation compound set, multiplex, phenotypic, pilot screen (AID 588506;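 active = efflux inhibition above 0.42, the validation set average plus 4 SD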;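 also: Nile Red retained in cells so higher fluorescence means more efflux inhibition; 0 = negative control wells and 1 = enniatin B 25 µM full block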). As to conditions: S. cerevisiae pump-expressing triplex, Nile Red efflux flow cytometry; at 10 µM; stronger effect = higher value; the pumps come from Candida albicans.
Experiment [15] deals with ATP-binding cassette sub-family B member 6 (Homo sapiens) (UniProt Q9NP58). Nature of the experiment: blockers of ABCB6-driven porphyrin uptake – K562-ABCB6 cells, flow cytometry, validation set, pilot screen (AID 588550;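 active = inhibition above the screen-wide mean plus 3 SD, about 51%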;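 also: 0% = DMSO wells and 100% = benzethonium chloride 70 µM positive control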). As to conditions: K562-ABCB6 porphyrin accumulation, 1 h, at 10 µM, stronger effect = higher value.
Experiment [16] is described as follows: AML differentiation inducers, ER-HoxA9 marrow cells – cell-based, GFP/MAC1 double positive, flow cytometry, validation set, primary screen (AID 588685;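 active = differentiation response of at least 50%, scaled between solvent and reference control, from cells with both markers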;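 also: compound exposure lasts four days before antibody staining and flow analysis; 0% = DMSO wells and 100% = 5 µM fulvestrant positive control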). As to conditions: stronger effect = higher value, normalized: vehicle 0, fulvestrant 100.

Beta-2 adrenergic receptor (Homo sapiens), sequence (P07550 whole entry, looked up): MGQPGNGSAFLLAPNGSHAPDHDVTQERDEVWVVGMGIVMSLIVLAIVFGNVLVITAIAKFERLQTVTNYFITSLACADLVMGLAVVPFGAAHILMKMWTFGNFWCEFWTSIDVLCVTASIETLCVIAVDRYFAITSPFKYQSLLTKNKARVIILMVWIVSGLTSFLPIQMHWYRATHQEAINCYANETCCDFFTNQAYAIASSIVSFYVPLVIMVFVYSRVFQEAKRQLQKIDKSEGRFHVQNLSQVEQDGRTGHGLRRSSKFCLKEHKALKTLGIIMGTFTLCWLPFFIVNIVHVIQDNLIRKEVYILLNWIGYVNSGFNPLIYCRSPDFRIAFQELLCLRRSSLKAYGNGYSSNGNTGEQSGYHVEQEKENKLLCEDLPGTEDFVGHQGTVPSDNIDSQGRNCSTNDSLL
ATP-binding cassette sub-family B member 6 (Homo sapiens), sequence (Q9NP58 whole entry, looked up): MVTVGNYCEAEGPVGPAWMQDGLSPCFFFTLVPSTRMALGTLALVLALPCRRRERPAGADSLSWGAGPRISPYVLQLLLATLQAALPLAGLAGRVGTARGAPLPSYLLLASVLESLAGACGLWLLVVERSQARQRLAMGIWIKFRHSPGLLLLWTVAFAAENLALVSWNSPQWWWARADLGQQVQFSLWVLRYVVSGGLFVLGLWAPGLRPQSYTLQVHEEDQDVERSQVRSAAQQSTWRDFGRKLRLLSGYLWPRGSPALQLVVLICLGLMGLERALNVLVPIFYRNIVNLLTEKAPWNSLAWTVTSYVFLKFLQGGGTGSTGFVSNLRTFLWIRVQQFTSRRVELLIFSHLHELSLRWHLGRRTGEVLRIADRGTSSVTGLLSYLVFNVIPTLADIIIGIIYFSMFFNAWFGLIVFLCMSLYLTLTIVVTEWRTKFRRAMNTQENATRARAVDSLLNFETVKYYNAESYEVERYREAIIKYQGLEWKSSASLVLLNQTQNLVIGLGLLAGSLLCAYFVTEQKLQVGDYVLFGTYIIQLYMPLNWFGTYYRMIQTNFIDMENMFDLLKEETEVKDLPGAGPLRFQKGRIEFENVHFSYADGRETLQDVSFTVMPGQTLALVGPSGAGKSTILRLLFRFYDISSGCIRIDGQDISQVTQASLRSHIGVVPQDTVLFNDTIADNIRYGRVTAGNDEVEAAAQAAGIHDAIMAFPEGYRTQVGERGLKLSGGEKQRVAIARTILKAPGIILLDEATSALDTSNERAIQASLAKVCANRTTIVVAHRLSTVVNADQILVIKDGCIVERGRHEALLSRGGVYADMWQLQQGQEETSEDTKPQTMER
Beta-adrenergic receptor kinase 1 (Homo sapiens), sequence (P25098 whole entry, looked up): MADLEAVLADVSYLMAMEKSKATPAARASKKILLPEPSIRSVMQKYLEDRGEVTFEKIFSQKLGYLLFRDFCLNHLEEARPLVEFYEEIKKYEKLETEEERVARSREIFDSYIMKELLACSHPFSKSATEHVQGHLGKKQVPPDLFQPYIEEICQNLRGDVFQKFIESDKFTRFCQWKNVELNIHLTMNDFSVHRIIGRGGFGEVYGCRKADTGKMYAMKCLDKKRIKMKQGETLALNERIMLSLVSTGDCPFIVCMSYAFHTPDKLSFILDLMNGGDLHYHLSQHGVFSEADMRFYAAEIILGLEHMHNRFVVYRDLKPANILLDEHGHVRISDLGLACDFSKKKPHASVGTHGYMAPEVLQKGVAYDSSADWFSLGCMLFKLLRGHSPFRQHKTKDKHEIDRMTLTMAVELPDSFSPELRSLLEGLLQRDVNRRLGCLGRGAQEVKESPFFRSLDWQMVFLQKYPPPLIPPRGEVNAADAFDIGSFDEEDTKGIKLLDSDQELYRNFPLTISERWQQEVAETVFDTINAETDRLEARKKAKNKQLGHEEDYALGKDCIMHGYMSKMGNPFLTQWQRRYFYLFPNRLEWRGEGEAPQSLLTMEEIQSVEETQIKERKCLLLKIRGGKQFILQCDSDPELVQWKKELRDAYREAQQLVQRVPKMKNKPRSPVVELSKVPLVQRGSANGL
Integrin beta-1 (Homo sapiens) + Integrin alpha-4 (Homo sapiens), sequence (P05556 whole entry, looked up): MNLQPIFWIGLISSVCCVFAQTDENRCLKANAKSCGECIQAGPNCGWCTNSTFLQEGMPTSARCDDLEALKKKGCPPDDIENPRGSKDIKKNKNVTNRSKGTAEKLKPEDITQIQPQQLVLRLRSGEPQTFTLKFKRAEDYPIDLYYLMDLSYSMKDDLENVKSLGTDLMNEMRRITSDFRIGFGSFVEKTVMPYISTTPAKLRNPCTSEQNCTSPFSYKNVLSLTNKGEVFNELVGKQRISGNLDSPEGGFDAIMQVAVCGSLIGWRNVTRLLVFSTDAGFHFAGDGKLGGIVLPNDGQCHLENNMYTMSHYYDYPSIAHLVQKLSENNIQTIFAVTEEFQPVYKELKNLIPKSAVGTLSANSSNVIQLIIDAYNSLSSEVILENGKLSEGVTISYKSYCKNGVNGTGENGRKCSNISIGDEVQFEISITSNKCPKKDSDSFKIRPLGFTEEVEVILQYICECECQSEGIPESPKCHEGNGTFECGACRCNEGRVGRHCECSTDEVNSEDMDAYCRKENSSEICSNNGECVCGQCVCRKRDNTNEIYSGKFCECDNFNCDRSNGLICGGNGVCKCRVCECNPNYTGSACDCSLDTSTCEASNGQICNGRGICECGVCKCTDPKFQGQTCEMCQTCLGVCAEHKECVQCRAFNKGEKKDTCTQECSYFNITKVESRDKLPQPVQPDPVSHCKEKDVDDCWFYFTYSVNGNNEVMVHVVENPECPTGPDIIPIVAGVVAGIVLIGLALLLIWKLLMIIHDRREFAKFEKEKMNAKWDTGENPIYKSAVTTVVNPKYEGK
Integrin beta-1 (Homo sapiens) + Integrin alpha-4 (Homo sapiens), sequence (P13612 whole entry, looked up): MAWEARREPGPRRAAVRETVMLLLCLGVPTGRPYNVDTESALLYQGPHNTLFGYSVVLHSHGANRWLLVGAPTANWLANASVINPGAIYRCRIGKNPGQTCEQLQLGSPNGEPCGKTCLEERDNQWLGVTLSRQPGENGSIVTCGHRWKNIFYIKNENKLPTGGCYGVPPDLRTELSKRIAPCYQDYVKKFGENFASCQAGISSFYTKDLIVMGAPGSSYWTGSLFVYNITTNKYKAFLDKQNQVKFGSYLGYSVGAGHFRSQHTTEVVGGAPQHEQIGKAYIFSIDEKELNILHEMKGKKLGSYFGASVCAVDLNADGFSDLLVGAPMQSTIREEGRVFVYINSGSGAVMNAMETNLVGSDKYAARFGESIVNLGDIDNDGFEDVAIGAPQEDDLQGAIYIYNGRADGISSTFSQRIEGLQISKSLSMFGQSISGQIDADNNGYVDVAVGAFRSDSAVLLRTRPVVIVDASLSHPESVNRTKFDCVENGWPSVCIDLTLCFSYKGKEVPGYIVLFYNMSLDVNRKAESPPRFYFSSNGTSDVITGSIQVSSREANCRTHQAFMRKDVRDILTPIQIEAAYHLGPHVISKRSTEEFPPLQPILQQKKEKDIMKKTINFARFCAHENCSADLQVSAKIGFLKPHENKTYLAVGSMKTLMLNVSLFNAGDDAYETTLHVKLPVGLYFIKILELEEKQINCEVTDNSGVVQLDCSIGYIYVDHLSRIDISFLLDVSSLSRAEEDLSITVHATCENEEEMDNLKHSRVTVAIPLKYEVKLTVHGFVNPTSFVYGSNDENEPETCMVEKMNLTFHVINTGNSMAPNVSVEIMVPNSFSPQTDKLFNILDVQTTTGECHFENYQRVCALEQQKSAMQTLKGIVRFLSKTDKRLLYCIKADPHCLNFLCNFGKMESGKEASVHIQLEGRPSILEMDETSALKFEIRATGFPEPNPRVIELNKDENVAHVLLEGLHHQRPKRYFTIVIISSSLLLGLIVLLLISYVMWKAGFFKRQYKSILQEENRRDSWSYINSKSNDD
AP-2 complex subunit beta (Homo sapiens), sequence (P63010 whole entry, looked up, the tested form may be a part, one chain of several): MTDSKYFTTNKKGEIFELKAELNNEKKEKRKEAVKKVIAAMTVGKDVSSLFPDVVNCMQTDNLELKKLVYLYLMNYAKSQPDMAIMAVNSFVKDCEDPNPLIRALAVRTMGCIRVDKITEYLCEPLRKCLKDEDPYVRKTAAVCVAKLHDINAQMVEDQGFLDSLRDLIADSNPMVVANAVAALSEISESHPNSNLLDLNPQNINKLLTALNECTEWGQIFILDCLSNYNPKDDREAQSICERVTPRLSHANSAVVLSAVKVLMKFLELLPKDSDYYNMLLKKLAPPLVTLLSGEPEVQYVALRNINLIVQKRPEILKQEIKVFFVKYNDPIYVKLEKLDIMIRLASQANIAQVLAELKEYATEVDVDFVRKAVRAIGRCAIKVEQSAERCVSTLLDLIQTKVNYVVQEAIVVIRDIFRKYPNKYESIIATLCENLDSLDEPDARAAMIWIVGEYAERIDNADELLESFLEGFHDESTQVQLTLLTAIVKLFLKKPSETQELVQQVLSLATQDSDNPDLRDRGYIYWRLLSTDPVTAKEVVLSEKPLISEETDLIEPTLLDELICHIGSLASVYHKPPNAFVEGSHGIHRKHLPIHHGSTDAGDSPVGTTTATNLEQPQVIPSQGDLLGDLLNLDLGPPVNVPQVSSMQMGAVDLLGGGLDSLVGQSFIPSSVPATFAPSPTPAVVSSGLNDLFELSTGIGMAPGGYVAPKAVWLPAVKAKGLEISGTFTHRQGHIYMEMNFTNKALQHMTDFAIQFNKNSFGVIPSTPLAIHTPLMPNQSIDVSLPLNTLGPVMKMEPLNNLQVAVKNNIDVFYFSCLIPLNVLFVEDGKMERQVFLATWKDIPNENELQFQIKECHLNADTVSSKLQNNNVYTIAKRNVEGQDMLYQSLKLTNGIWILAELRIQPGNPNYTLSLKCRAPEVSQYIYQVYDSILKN

As usually defined, the inhibition is the drop in the measured response relative to a control, in per cent. On to `CC(C)CN1CCN(Cc2ccc3ncccc3c2)CC1CCO` (stereo not given), for which the percent of DMSO control GFP in experiment [1] is 103% (inactive). In addition, the GFP response vs DMSO is 96.2% (inactive) in [2] and 84.8% (inactive) in experiment [4]. Moreover, in [3], the percent response of DMSO control was 118% (inactive). In addition, the GFP response, % of DMSO in [5] was 103% (inactive). Besides, the double positive events in [6] is 62%. Further, the vesicle binding response in experiment [6] is 290% (inactive). Moreover, the inhibition was 4.73% (inactive) in experiment [7], -6.16% (inactive) in experiment [11] and -9% (inactive) in experiment [15]. The superoxide response (% of plate) in [8] is 95% (inactive). Besides, in experiment [9], the aptamer binding inhibition is -1% (inactive). The figures for the response in experiment [10] and in experiment [12] were -8.31% (inactive) and 1.7% (inactive), respectively. In [13], the binding (% of control) is 103% (inactive). For the same compound, the efflux inhibition (fraction of control) in experiment [14] is 0.24 (inactive). In addition, in experiment [16], the differentiation response is 6.11% (inactive).
Consider `COc1ccc(/C=C(/C#N)c2cccnc2)cc1OC`, for which the percent of DMSO control GFP in [1] was 101% (inactive). In addition, the GFP response vs DMSO is 104% (inactive) in experiment [2] and 99.4% (inactive) in experiment [4]. Besides, the percent response of DMSO control in experiment [3] was 94.9% (inactive). The GFP response, % of DMSO in experiment [5] was 99.1% (inactive). This compound also yielded a double positive events in experiment [6] of 54.1%. In addition, the vesicle binding response in [6] is 6.8% (active). The inhibition in experiment [7] was -13.2% (inactive); in [11], 23.7% (inactive); in experiment [15], 2% (inactive). In experiment [8], the superoxide response (% of plate) is 98.6% (inactive). Besides, the aptamer binding inhibition in experiment [9] is 3% (inactive). The response was -1.52% (inactive) in experiment [10] and 0.34% (inactive) in [12]. The binding (% of control) in experiment [13] is 105% (inactive). The efflux inhibition (fraction of control) in [14] is 0.42 (inactive). Also, in experiment [16], the differentiation response was 17.1% (inactive).
As to `CCN1CCn2c3c(c4cc(Cl)ccc42)CCCC31` (stereo not given), in experiment [1], the percent of DMSO control GFP is 99.3% (inactive). Moreover, the GFP response vs DMSO in experiment [2] is 102% (inactive); in experiment [4], 107% (inactive). For the same compound, in experiment [3], the percent response of DMSO control was 97.7% (inactive). Further, the GFP response, % of DMSO in experiment [5] was 116% (inactive). Moreover, in experiment [6], the double positive events is 62.3%. In [6], the vesicle binding response was 154% (inactive). For the same compound, the inhibition in [7] is -10.5% (inactive); in experiment [11], -7.04% (inactive); in experiment [15], -8% (inactive). Moreover, in experiment [8], the superoxide response (% of plate) was 106% (inactive). Further, the aptamer binding inhibition in experiment [9] is 5% (inactive). In addition, the response in [10] is -10.7% (inactive); in [12], 3% (inactive). Further, the binding (% of control) in experiment [13] was 104% (inactive). The efflux inhibition (fraction of control) in experiment [14] was -0.09 (inactive). Further, the differentiation response in experiment [16] is -21.7% (inactive).
With `CCC(=O)Nc1ccc(C(=O)N2CCN(C(=O)c3ccco3)CC2)cc1`, in experiment [1], the percent of DMSO control GFP was 101% (inactive). Also, the GFP response vs DMSO is 109% (inactive) in experiment [2] and 101% (inactive) in experiment [4]. In experiment [3], the percent response of DMSO control is 104% (inactive). Also, the GFP response, % of DMSO in experiment [5] is 99.7% (inactive). In experiment [6], this compound displayed a double positive events of 64.9%. In [6], the vesicle binding response was 202% (inactive). Besides, the inhibition in experiment [7] was 4.73% (inactive); in experiment [11], 0.87% (inactive); in experiment [15], 0% (inactive). Besides, the superoxide response (% of plate) in [8] was 101% (inactive). In addition, the aptamer binding inhibition in experiment [9] was 0% (inactive). Also, the response in experiment [10] was -11.7% (inactive); in experiment [12] it was -1.11% (inactive). The binding (% of control) in experiment [13] was 95.5% (inactive). Further, the efflux inhibition (fraction of control) in [14] is -0.23 (inactive). Further, the differentiation response in experiment [16] is 7.09% (inactive).
Regarding `NC(=O)C1CCCNC1` (stereo not given), the percent of DMSO control GFP in [1] was 106% (inactive). Also, the GFP response vs DMSO in experiment [2] was 98.7% (inactive); in [4], 98% (inactive). Moreover, the percent response of DMSO control in experiment [3] was 109% (inactive). In [5], the GFP response, % of DMSO is 105% (inactive). For the same compound, the double positive events in experiment [6] came to 75.5%. The vesicle binding response in experiment [6] is 302% (inactive). Besides, the inhibition in [7] is 1.59% (inactive); in experiment [11], 0.42% (inactive); in experiment [15], 10% (inactive). Moreover, the superoxide response (% of plate) in experiment [8] is 104% (inactive). Also, in [9], the aptamer binding inhibition is -2% (inactive). Besides, the response in experiment [10] was 7.03% (inactive); in experiment [12], -3.07% (inactive). Further, the binding (% of control) in experiment [13] was 103% (inactive). In addition, the efflux inhibition (fraction of control) in [14] was 0.11 (inactive). For the same compound, the differentiation response in experiment [16] was 8.59% (inactive).
